GIRK2 activator = activators of NPY4-receptor-primed GIRK2 channels, summary, cell-based, HEK293, thallium flux; G protein-activated inward rectifier potassium channel 2 (Homo sapiens), P48051; HEK293 GIRK2/NPY4 cells, thallium flux fluorescence; activation (% efficacy), % for hits at 37.5 µM; 34,000 tested, under 10 active;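 active means primary screen hit, no activity in plain HEK293 cells, and in GIRK2-only cells above 5% efficacy rising with concentration; inactive means the rest, including fluorescent compounds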;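 further: efficacy is normalized control-subtracted fluorescence 15 s after thallium addition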
AMPAR-TARP mod = modulators of GluA2-stargazin AMPA receptor complexes, primary screen, cell-based, membrane potential dye. Voltage-dependent calcium channel gamma-2 subunit (Mus musculus) + Glutamate receptor 2 …. HEK293 GluA2+stargazin, membrane potential dye (FDSS), glutamate EC50; hits were called plate by plate, in both directions. calls only at 30 µM. 3.5% of 40,000 active. AID 1259245, 2017;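 active means any of four per-well response measures lying three or more SD from its plate-wide compound average, in either direction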
Target sequence (O88602 whole entry, looked up): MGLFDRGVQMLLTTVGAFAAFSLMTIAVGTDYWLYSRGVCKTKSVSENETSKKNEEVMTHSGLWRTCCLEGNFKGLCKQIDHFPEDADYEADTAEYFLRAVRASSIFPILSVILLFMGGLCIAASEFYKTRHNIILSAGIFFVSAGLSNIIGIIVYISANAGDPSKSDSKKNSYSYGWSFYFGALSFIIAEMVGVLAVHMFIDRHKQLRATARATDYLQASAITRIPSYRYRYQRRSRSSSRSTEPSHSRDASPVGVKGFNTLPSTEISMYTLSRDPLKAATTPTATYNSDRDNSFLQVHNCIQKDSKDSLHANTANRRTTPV
Target sequence (P19491 whole entry, looked up): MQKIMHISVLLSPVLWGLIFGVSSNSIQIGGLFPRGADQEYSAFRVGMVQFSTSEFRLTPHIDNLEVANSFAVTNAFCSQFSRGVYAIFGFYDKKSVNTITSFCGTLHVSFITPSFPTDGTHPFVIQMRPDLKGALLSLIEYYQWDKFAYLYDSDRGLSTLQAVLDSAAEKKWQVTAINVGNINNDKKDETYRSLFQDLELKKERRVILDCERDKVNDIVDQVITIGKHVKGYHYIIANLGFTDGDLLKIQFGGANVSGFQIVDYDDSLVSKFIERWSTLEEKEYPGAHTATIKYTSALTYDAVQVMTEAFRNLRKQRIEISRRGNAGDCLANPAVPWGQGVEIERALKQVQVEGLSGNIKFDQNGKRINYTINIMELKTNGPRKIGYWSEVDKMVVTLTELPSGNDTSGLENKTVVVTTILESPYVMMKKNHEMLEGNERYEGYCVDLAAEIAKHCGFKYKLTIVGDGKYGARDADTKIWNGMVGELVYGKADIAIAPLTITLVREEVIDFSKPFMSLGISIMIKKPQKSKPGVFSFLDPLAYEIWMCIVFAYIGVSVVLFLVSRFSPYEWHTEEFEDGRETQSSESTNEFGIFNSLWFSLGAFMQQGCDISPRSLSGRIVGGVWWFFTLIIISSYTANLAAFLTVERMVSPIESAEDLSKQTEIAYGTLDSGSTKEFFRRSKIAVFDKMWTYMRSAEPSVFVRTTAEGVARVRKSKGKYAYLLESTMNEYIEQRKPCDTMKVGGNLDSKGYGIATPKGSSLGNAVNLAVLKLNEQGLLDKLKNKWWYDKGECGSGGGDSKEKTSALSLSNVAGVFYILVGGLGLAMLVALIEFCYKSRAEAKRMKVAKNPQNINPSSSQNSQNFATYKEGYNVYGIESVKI
Calls only; – = inactive; · = no result given; + = active, no number. Many of the other results were omitted from the sample, so hits are more common in it than they were.

SMILES | GIRK2 activator | AMPAR-TARP mod
Cc1c(O)ccc2cc(S(=O)(=O)c3ccc(F)cc3)c(=O)oc12 | · | +
COCCn1c(SCc2ccc(Cl)cc2)nc2cc(C(=O)NC(C)C)ccc2c1=O | – | –
Cn1nc(NC(=O)c2ccc([N+](=O)[O-])o2)c2c1NC(=O)CC2c1cccs1 (stereo not given) | – | –
O=C(NCCOc1ccc(F)cc1)c1c(F)cccc1Cl | – | +
CN(C)CCNC(=O)C(=O)NCCC(O)c1ccco1 (stereo not given) | – | –
Cc1ccc(OCCCCn2c(CNC(=O)c3ccco3)nc3ccccc32)cc1 | – | ·
Cc1ccc(-c2nn(CCC(=O)N3CCN(Cc4ccccc4)CC3)c(=O)c3ccccc23)cc1 | · | –
O=C(NCc1ccccc1Cl)c1coc(NC(=O)c2ccco2)n1 | – | –
COc1ccccc1NC(=O)Nc1ccc2c(c1)N(C(=O)c1ccccc1)CCC2 | – | ·
Cc1ccc(-c2c(C)nn3c(NCCN4CCOCC4)cc(C)nc23)cc1 | – | –
O=C(CSCc1ccccc1)NCCS(=O)(=O)N1CCN(c2ccccn2)CC1 | – | –
COc1ccc(/C=C2\Oc3cc(OC(=O)c4ccco4)ccc3C2=O)cc1 | · | –
COc1cccc2sc(=NC(=O)c3cc(C)no3)n(C)c12 | – | +
O=C(NCC1CCN(Cc2ccccc2)CC1)C(=O)Nc1ccc2c(c1)OCCO2 | – | –
O=C(Cc1ccc(F)cc1)NCC(c1ccc(F)cc1)N1CCOCC1 (stereo not given) | · | –
Cc1cccc(CC(=O)NCC2CCN(C3CCCC3)CC2)c1 | · | –
Cc1cccc(N2C(=O)CC(c3cn(C)c4ccccc34)C2=O)c1 (stereo not given) | · | –
CCOC(=O)CCC(=O)Nc1ccc(C)c(N2CCCCC2=O)c1 | – | –
O=C(Cc1ccc(F)cc1)NCCC(O)c1ccccc1 (stereo not given) | – | –
Cc1cc(C)c(S(=O)(=O)N2CCN(c3c(C)cccc3C)CC2)c(C)c1 | · | –
COc1ccc(-n2nnnc2SC(C)C(=O)Nc2ccccc2OC)cc1 (stereo not given) | · | +
Cc1ccc(NC(=O)NCC(O)(c2cccs2)C2CC2)cc1C (stereo not given) | – | –
COc1cccc(C(c2c(O)cc(C)n(C)c2=O)c2c(O)cc(C)n(C)c2=O)c1OC | – | –
COc1cc(C(=O)Nc2nnc(-c3ccc(C)cc3C)o2)cc(OC)c1OC | · | –
O=C(NCC1CCN(c2ncccn2)CC1)Nc1cccc(C(F)(F)F)c1 | – | +
SMILES | GIRK2 activator | AMPAR-TARP mod
COc1ccc(CCC(=O)N2CCC(c3ccsc3)CC2)cc1 | – | +
COC(=O)N1CCC(CNC(=O)C(=O)NCCc2ccccc2)CC1 | – | –
Cc1nc(NCC2CCCO2)nc(N2CCOCC2)c1[N+](=O)[O-] (stereo not given) | – | –
Cc1cc(C)c2sc(N(CCCN(C)C)C(=O)c3ccn(C)n3)nc2c1 | – | +
Cc1c(Cl)ccc2sc(N(CCCN(C)C)C(=O)c3ccn(C)n3)nc12 | – | –
O=C(NCCOc1ccc(-c2ccco2)nn1)c1cccs1 | – | –
COc1cccc(CNC(=O)C(=O)Nc2ccc3c(c2)N(C(=O)C(C)C)CCC3)c1 | – | +
CCOC(=O)CN1N=C(c2ccccc2)Cn2c1nc1c2c(=O)n(CC(=O)OCC)c(=O)n1C | · | –
O=C(COc1ccccc1)NCCOc1ccc2nnc(-c3cccc(F)c3)n2n1 | · | –
O=C(CSc1ccc(NC(=O)c2cccs2)nn1)NC1CCCC1 | – | –
O=S(=O)(NCC(O)(c1ccco1)C1CC1)c1ccc2c(c1)OCCO2 (stereo not given) | – | –
CC(=O)OCCCCn1c(COc2ccccc2)nc2ccccc21 | – | +
CCN(CC)C(=O)CSc1nc2ccccc2c(=O)n1Cc1ccccc1 | · | –
CCn1nccc1C(=O)Nc1nnc(-c2ccc(OC)cc2OC)o1 | – | +
CCCCN(CC)S(=O)(=O)c1ccc(C(=O)Nc2cc(C)nn2C(C)C)cc1 | – | –
O=C(NCCOc1ccc2nnc(-c3cccc(F)c3)n2n1)c1cc(-c2ccccc2)n[nH]1 | – | +
COc1cc(C(=O)NCCOc2ccccc2)c([N+](=O)[O-])cc1OC | – | –
Cn1c(=O)c2c(NCCc3ccc(S(N)(=O)=O)cc3)ccnc2n(C)c1=O | – | +
COc1ccc(-c2cc(C(F)(F)F)nc(SCC(=O)N3CCCC3)n2)cc1OC | · | –
Cn1c(=O)c2cc(C(=O)Nc3ccccc3F)sc2n(C)c1=O | – | +
COc1ccc(S(=O)(=O)N2CCN(c3ccc4nnc(-c5ccco5)n4n3)CC2)cc1 | – | +
O=S(=O)(c1ccc(Oc2ccccc2)cc1)N1CCN(c2ccc3nncn3n2)CC1 | – | –
